The entries come from a sample that favours hits as a whole.
Pf Dd2 growth: Plasmodium falciparum Dd2 growth inhibition | Potency, µM (top dose mostly 28.9 µM), for the others: top-dose activity, negative = inhibition, actives largely listed as inhibitors | AID 1347417 | hit rate 4.3% among 120,000 | P. falciparum Dd2 growth, SYBR Green, 72 h; active = well fitted inhibition curve with a large enough effect;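 also: plate controls were DMSO vehicle for no effect and reference drug for full effect; nearly all actives have a fitted effect of over 65% in size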
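Readout: SYBR Green fluorescence, 485 nm excitation, 535 nm emission, after ~16 h lysis at 37C. Before that, Dd2-infected red cells (2.5% hematocrit) grew 72 h with compound, 29 uM top final concentration.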
An asterisk follows results filed as active; i = inactive; [ ] = remark or other dose. Potency is read from the fitted curve at half-maximal effect.

SMILES	Pf Dd2 growth
CCCc1cc(C(=O)N2CCC3(CC2)CC(=O)N(CCCOC)C3)n(C)n1	2%
COc1cc2c(cc1OC1CCCC1)NC(=O)C21CCN(c2ncccn2)CC1	-7%[44.1 µM]
O=C(c1ccccc1OCC1CCCN(Cc2ccsc2)C1)N1CCCC1 (stereo not drawn)	-3%
O=C(c1cn2cc(-c3ccccc3Cl)n(CC3CC3)c(=O)c2n1)N1CC[C@@H](O)C1	i
Cc1cccc(NC(c2cccc(Cl)c2)c2ccc3cccnc3c2O)n1 (stereo not drawn)	2.5µM*
COc1ccc(NC(=O)OC[C@H]2C[C@@H]3CCN2C[C@@H]3c2cc(C3CCCC3)nc(-c3ccncc3)n2)cc1	1.8µM*
CC(C)Cc1cc(C(=O)N2CCCC(C)(c3ccccc3)C2)no1 (stereo not drawn)	-25%
C#C[C@H]1CN2CC[C@H]1C[C@@H]2CNS(=O)(=O)Cc1ccccc1	7.1µM*
COc1ccc(CC(=O)NC2CCN(c3cc(-c4ccc(Cl)cc4)[nH]n3)C2)cc1OC (stereo not drawn)	7.9µM*
C[C@H]1CN(S(=O)(=O)c2ccccc2)C[C@@H]1c1nc(-c2ccncc2)no1	21%
COCC(=O)NC[C@H]1CCN(Cc2ccc(OC)cc2)C[C@H]1N(C)C	9%
COCCN1C(=O)c2ccccc2C(C(=O)N2CCOCC2)C12CCCCC2 (stereo not drawn)	-8%
CC(NC(=O)c1cc2c(s1)CCN(C(=O)c1ccccc1)C2)c1ccc(F)cc1 (stereo not drawn)	-2%
Cc1ccc2c(C(=O)NCCc3cccnc3)cc(NC(=O)C(C)C)cc2n1	-12%
COCCNC(=O)CC1Sc2ncccc2N(CC(C)C)C1=O (stereo not drawn)	7%
COCc1nncn1C1CCN(S(=O)(=O)c2ccccc2)CC1	-13%
O=C(NCc1nc(-c2cccc(F)c2)c(-c2ccccn2)[nH]1)N1CCCC1	2%
COCCOc1ccc2c(n1)CCN(C(=O)CC1CCCCC1)C2	-1%
COCc1nc(C2CCN(C(=O)C3CCC3)C2)no1 (stereo not drawn)	-4%
CN(C)CCNC(=O)c1ccc2c(c1)C1(CCCN(CC3CC3)C1)CN2C (stereo not drawn)	-27%[44.1 µM]
Cc1nc(-c2ccccc2)n(Cc2nc(-c3ccc(Cl)cc3)oc2C)c(=O)c1CCO	i
COc1ccc(CN2CCCCC23Cc2ccccc2CN(C(C)=O)C3)cc1 (stereo not drawn)	25%
COc1cccc(C2C(C(=O)Nc3ccccc3OC)=C(C)Nc3nc4ccccc4n32)c1 (stereo not drawn)	7.1µM*
CC(C)N1C(=O)C2(CCCC2)C1C(=O)NCc1nc2ccccc2n1C (stereo not drawn)	-17%
Cc1c(Cl)cccc1-c1ccc(/C=C(\C#N)c2nc3ccccc3[nH]2)o1	i
SMILES	Pf Dd2 growth
Cc1ccccc1S(=O)(=O)N1CCC(CCC(=O)N(C)Cc2cccnc2)CC1	-18%
COc1ccc(-c2cc(-c3ccc(OC)nc3)cn3cncc23)cc1	2.5µM*
COc1ccccc1-c1cc([C@H]2CN3CC[C@H]2C[C@@H]3COC(=O)Nc2cccc(C(C)=O)c2)nc(C)n1	-4%
Cc1nc(C)c(C(=O)NCCn2c(C)cnc2-c2cccnc2)s1	10%
COc1ccc(CNC(=O)Cn2c(C)cc3nc4n(c(=O)c32)CCCCC4)cc1	i
Cc1ccccc1CNC[C@H]1O[C@@H]2C[C@@H](CC(=O)NCc3nccn3C)O[C@@H]2[C@@H]1O	-5%[44.1 µM]
CN(Cc1ccc(F)cc1)c1ccc2ncc(Nc3ccnc(N4CCOCC4)c3)n2n1	4µM*
COc1ccc(-c2cc([C@H]3CN4CC[C@H]3C[C@@H]4COC(=O)NC3CCCCC3)nc(C)n2)cc1	i
CCOC(=O)C1=C(C)N=C2SC=C(CC(=O)Nc3cccc(OC)c3)N2C1c1cccc(OC)c1 (stereo not drawn)	11µM*
Cn1c2ccccc2c2cnn(CC(=O)NCc3ccc(Cl)cc3)c(=O)c21	22%
CN1c2cc(C(=O)NCc3ccccc3)ccc2C(=O)N2CCCC21 (stereo not drawn)	i
Cc1cc(C(=O)N2C[C@@H](COCC3CC3)[C@H](c3ccncc3)C2)on1	7%
CC(C)(C)C1CCC2(CC1)NC(=O)N(CC(=O)N1CCCCC1)C2=O (stereo not drawn)	-10%
O=C(NC1CCCCC1)c1ccc(CSc2nc3cccnc3n2Cc2cccc(F)c2)cc1	11µM*
C#C[C@H]1CN2CC[C@H]1C[C@@H]2CNS(=O)(=O)c1ccccc1	i
CCN1C(=O)COC[C@@H]1[C@H](O)c1ccc(NC(=O)c2ccnc(Cl)c2)cc1	-6%[44.1 µM]
CSCCC(NS(=O)(=O)c1ccc2c(c1)oc(=O)n2C)C(=O)N1CCN(c2cc(C)ccc2C)CC1 (stereo not drawn)	-21%
O=C(c1ccccc1)N1CCC2(CC1)N=C(c1cccc(Br)c1)NO2	i
CS(=O)(=O)c1ncc(N(Cc2ccccc2)Cc2ccco2)c(C(=O)Nc2cccc(C(F)(F)F)c2)n1	6.3µM*
CCCNC(=O)c1ccc2c(c1)N=C(CCC)c1ccccc1S2	i
Cc1cccc(CNC(=O)c2ccc(Cn3c(SCc4cccc(F)c4)nc4cccnc43)cc2)c1	i
CC(C)N1CC[C@@H]2[C@H]1C(=O)NC[C@H](CCC(=O)NCc1cccs1)N2C	0%[44.1 µM]
c1coc(-c2nc(C3CCOC3)nn2C2Cc3ccccc3C2)c1 (stereo not drawn)	-19%

Screens as filed in PubChem.
